{"source": "ChEMBL document CHEMBL3988442", "about": "“University of Dundee, Small-Polar-MMV Screening Library” (2021)", "note": "Hit rate of the full screen: of about 48,000 compounds, about 13,000 (27%) showed an effect of 50% or more. The list shows a part of the results."}
{"tested_on": "Wolbachia pipientis", "test": "Anti-Wolbachia Cell-Based Screen", "type": "functional", "set-up": "scale not given: in the data most compounds retested in dose-response had high values", "conditions": "5 µM", "units": {"Percent Effect": "%"}}
{"smiles": "CC(=O)N(Cc1noc(C)n1)C1CCN(Cc2ncc(C(C)C)o2)C1", "note": "(centres undefined)", "Percent Effect": 142.1}
{"smiles": "CC(C)OCCCN1CCCC(c2nc3ccccc3n2C(C)C)C1", "note": "(centres undefined)", "Percent Effect": -14.63}
{"smiles": "Cn1ccnc1CN1CCN(CC(=O)NCc2cccs2)CC1", "Percent Effect": 99.27}
{"smiles": "CCCc1n[nH]c(C2CN(C(=O)c3ccc[nH]3)CCO2)n1", "note": "(centres undefined)", "Percent Effect": 125.3}
{"smiles": "COCCN1CCC(CNC(=O)c2cc(C)cc(C)c2)C1", "note": "(centres undefined)", "Percent Effect": 11.6}
{"smiles": "CC(=O)N1CCC(NC(=O)c2cc(Cl)ccc2-n2cnnn2)CC1", "Percent Effect": 22.58}
{"smiles": "Cc1nc(-c2ccccc2)n(CC(=O)N(C(C)C)C(C)C)n1", "Percent Effect": 7.414}
{"smiles": "CCC1CCCCN1C(=O)Cn1nc(-c2ccc(C)s2)cc(N)c1=O", "note": "(centres undefined)", "Percent Effect": 132.6}
{"smiles": "COc1nn(C)cc1C(=O)NCC(=O)Nc1cccnc1", "Percent Effect": 5.398}
{"smiles": "Cn1nc(C2CCCN(Cc3ccsc3)C2)c2nccnc21", "note": "(centres undefined)", "Percent Effect": -5.788}
{"smiles": "CN(CCN1CCCCCC1)Cc1cnc(N)nc1", "Percent Effect": -0.8813}
{"smiles": "CN(C)c1nccc(C2CCCCN2Cc2cnn3cccnc23)n1", "note": "(centres undefined)", "Percent Effect": 74.52}
{"smiles": "Cc1ccc(CN2CCn3c(CNC(=O)c4cccn4C)cnc3C2)s1.O=C(O)C(F)(F)F", "Percent Effect": 57.4}
{"smiles": "O=S(=O)(Cc1c(F)cccc1Cl)NCCCN1CCCCCC1", "Percent Effect": 1.36}
{"smiles": "CNC(=O)c1cc2c(nc1N(C)C)CCN(c1ncccn1)CC2.O=C(O)C(F)(F)F", "Percent Effect": 100.6}
{"smiles": "CC(C)c1cc(C(=O)N2CCCN(CCCc3ccccc3)CC2)[nH]n1", "Percent Effect": 0.07047}
{"smiles": "Cn1ccc(C(=O)N2CCC3(CCC(=O)N(C4CCCC4)C3)CC2)n1", "Percent Effect": 5.203}
{"smiles": "CNC(=O)C(C)CN(C)C(=O)Nc1ccc(Cl)cc1-n1cccc1", "note": "(centres undefined)", "Percent Effect": 0.2413}
{"smiles": "CCN(Cc1cccc(F)c1)S(=O)(=O)N1CCOCC1", "Percent Effect": -36.14}
{"smiles": "Cc1cnn(CC2CCCN2C(=O)c2cnc(-c3ccco3)s2)c1", "note": "(centres undefined)", "Percent Effect": 107.8}
{"smiles": "Cc1ccc(S(=O)(=O)Nc2c(C)nn(C)c2C)cc1C", "Percent Effect": -30.32}
{"smiles": "Cc1cn2c(=O)c(-c3ccnc(N4CCC[C@@H]4CO)n3)cnc2s1", "Percent Effect": 87.72}
{"smiles": "COc1cc(CNCc2ccco2)ccc1OCCO.Cl", "Percent Effect": -24.56}
{"smiles": "Fc1ccc(N2CCCN(Cc3ccc(-c4cc[nH]n4)o3)CC2)cc1", "Percent Effect": 76.67}
{"smiles": "Cc1cnn(CC2CN(CC(=O)Nc3sccc3C#N)CCO2)c1", "note": "(centres undefined)", "Percent Effect": -6.28}
{"smiles": "CN(C)C(C(=O)N1CC(Oc2ccccc2F)C1)c1ccc(F)cc1", "note": "(centres undefined)", "Percent Effect": 10.57}
{"smiles": "Cn1cc(C(=O)NCC2CCN(C(=O)NC3CC3)CC2)cn1", "Percent Effect": 82.18}
{"smiles": "CCOc1cc(=O)n2c(c1C(=O)OCc1ccc(F)cc1)CCCC2", "Percent Effect": 95.56}
{"smiles": "Cc1cc(CN2CCOC(C)(C(=O)N3CCOCC3)C2)no1", "note": "(centres undefined)", "Percent Effect": 109.8}
{"smiles": "CCCN(CC)Cn1ncc2cn(-c3ccccc3)nc2c1=O", "Percent Effect": 21.01}
{"smiles": "CCC(C)(CC(=O)O)NC(=O)Cc1ccccc1F", "note": "(centres undefined)", "Percent Effect": -2.363}
{"smiles": "COc1ccc(C(C(=O)O)N(C)CCN2CCCC2)cc1F", "note": "(centres undefined)", "Percent Effect": 3.754}
{"smiles": "CC(C)C1=NOC2(CCN(S(C)(=O)=O)CC2)C1", "Percent Effect": 106.9}
{"smiles": "Cc1noc(C)c1CN1CCc2ncnc(-c3cnn(C)c3)c2CC1.O=C(O)C(F)(F)F", "Percent Effect": 103.6}
{"smiles": "CC(NC(=O)CCc1cccs1)c1nnc2n1CCC2", "note": "(centres undefined)", "Percent Effect": -2.805}
{"smiles": "NC(=O)C1CN(C(=O)Nc2cc(Cl)cc(Cl)c2)CCO1", "note": "(centres undefined)", "Percent Effect": -5.843}
{"smiles": "Cc1ccc2nc(C3CCCN3Cc3cccc(CCN)c3)[nH]c2c1", "note": "(centres undefined)", "Percent Effect": -6.155}
{"smiles": "COc1ccc(Cl)cc1CC(=O)NS(=O)(=O)c1ccc(C(N)=O)cc1", "Percent Effect": 102.7}
{"smiles": "COc1cn(-c2ccccc2)nc1C(=O)NCCCN1CCCC(C)C1", "note": "(centres undefined)", "Percent Effect": 0.4079}
{"smiles": "CC(CNC(=O)c1ccccc1Oc1cccnc1)N(C)C", "note": "(centres undefined)", "Percent Effect": 3.869}
{"smiles": "Cc1ccsc1CCNC(=O)CCC(=O)NC1CCCC1", "Percent Effect": -4.731}
{"smiles": "C/C=C(\\C)CN1C[C@H](NC(=O)CCOC)[C@@H](c2ccc(C)o2)C1", "Percent Effect": 82.28}
{"smiles": "Cc1nccc(N[C@H]2CN(CCC(=O)NC3CCCC3)C[C@@H]2C2CC2)n1", "Percent Effect": -19.22}
{"smiles": "COC(=O)N1CC[C@@]2(O)CCCC[C@H]2[C@@H]1c1ccc2c(c1)OCO2", "Percent Effect": 122.6}
{"smiles": "CC(C)N1CC(NC(=O)c2ccc(Cl)s2)CC1=O", "note": "(centres undefined)", "Percent Effect": 98.39}
{"smiles": "Cc1ccsc1CNC(=O)CSc1nnc[nH]1", "Percent Effect": -7.3}
{"smiles": "CC(C)(C)S(=O)(=O)c1ccc(N2CCN(c3ccccc3)CC2)nn1", "Percent Effect": 15.82}
{"smiles": "Cc1nnc2n1CCN(C(=O)CN(C)Cc1ccccc1)C2", "Percent Effect": 125}
{"smiles": "Cn1ccc(CN2CCCN(c3nccs3)CC2)cc1=O", "Percent Effect": 11.25}
{"smiles": "CCCc1nnc(N(C)CC2CCN(CC(C)C)CC2)o1", "Percent Effect": -8.883}
{"smiles": "O=C(C1CCCc2[nH]ncc21)N1CCCCCC1", "note": "(centres undefined)", "Percent Effect": 7.18}
{"smiles": "Cn1cc(CN2CC[C@H]3O[C@H](C(=O)Nc4cnccn4)CC[C@H]32)cn1.O=C(O)C(F)(F)F", "Percent Effect": 123.6}
{"smiles": "O=C1O[C@@H]2CN(C3CCOCC3)C[C@@H]2N1CCc1cccc(Cl)c1", "Percent Effect": -15.11}
{"smiles": "COCCO[C@@H]1CCN(c2cc(OC)ncn2)[C@H]1Cc1cnn(C)c1", "Percent Effect": -2.108}
{"smiles": "Cc1cccc(N(CC(=O)N2CCCCC2)Cc2ccno2)c1", "Percent Effect": 2.857}
{"smiles": "Cc1ccc(CN[C@@H]2CO[C@H](CNS(=O)(=O)c3ccccc3)[C@H]2O)cc1", "Percent Effect": -4.281}
{"smiles": "O=C(N1CCOCC1)N1CCC(Nc2ccncn2)CC1", "Percent Effect": 6.366}
{"smiles": "CCOC(=O)N1CCN(c2nc(C)ncc2CC)CC1", "Percent Effect": -1.601}
{"smiles": "CCS(=O)(=O)NCC1OCCc2cn(CCOC)nc21", "note": "(centres undefined)", "Percent Effect": -0.9126}
{"smiles": "Cc1ncc(CNc2ccc(C(=O)NCc3ccco3)cc2C)s1", "Percent Effect": -10.56}
{"smiles": "CN1CCN(Cc2ccccc2Oc2ccc(C(N)=O)cn2)CC1", "Percent Effect": -9.578}
{"smiles": "CNS(=O)(=O)c1ccc(C(=O)N2CCCC2c2ccccc2)o1", "note": "(centres undefined)", "Percent Effect": -8.711}
{"smiles": "CN(C)C(=O)c1cc2ncc(C(=O)NC3CC3)cc2n1C", "Percent Effect": 122.1}
{"smiles": "Cc1ccccc1N1CCCN(CC2(O)CCCNC2)CC1", "note": "(centres undefined)", "Percent Effect": -10.43}
